Screening results as filed in PubChem BioAssay.
Mot1-301 SUMO – SUMOylation pathway inhibition by Mot1-301 growth rescue; S. cerevisiae Mot1-301 growth rescue, ATP luminescence, 38.5C; percent above DMSO median, 100 means doubled; growth rescue, % at 18.8 µM; 320,000 compounds, 1% hits; AID 2716;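 active means every valid replicate shows activation above 250% relative to neutral control wells; inactive means the rest, any valid replicate at or below 250%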;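 further: OY570 slx delta 5 strain wells were the positive control but not used for scaling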
ALR H2O2 inh – inhibitors of human sulfhydryl oxidase ALR; AID 485317; purified ALR, DTT oxidation, H2O2 HRP-luminol luminescence; P55789; inhibition, % (test concentration not listed); 290,000 compounds, 3.8% hits;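 active means mean replicate inhibition above about 79%, with every replicate also reaching it, limit read from the data; inconclusive means only one of the two criteria met; inactive means mean below limit and not every replicate reaching it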
VLA-4 inh – inhibition in a human VLA-4 binding assay; P13612; VLA-4 expressing cells, ligand binding flow cytometry; inhibition, % (about 7 µM as worked out from the volumes in the protocol); 330,000 compounds, 0.2% hits; AID 2557; in the data active means inhibition above about 50%
Bfl-1 A1 inh – inhibitors of the anti-apoptotic protein A1, read as caspase activation. MEF A1-2A-BIM cells, Caspase-Glo 3/7 luminescence, 3 h; percent of clofoctol response, vehicle zero. caspase activation, % (no concentration beside the values). 330,000 compounds, 0.066% hits. AID 2462;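 active means over half of replicate activation scores above 10%, or exactly half above 10 with the replicate mean above 10; inconclusive means replicate mean below 10 yet half the replicates above 10; inactive means over half of replicates below 10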
Efflux pump mplx – inhibitors of Candida antifungal efflux pumps expressed in yeast; 330,000 compounds, 0.44% hits; AID 485275; S. cerevisiae Candida pump triplex, Nile Red efflux; inhibition, % at 10 µM;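 active means plate passing quality check with inhibition over a set limit, or well fluorescence over plate mean plus 4 SD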;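 further: Nile Red retained in pooled yeast measured as flow cytometry median fluorescence; 0% = buffer negative control and 100% = Enniatin B positive control; higher means more Nile Red kept so more efflux inhibition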
AHR activator – human AHR activation; P35869; AHR-responsive luciferase reporter cells, luminescence; activation, % at 5 µM; 320,000 compounds, 2.5% hits; in the data active means activation above about 47%;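 further: 0% = vehicle wells and 100% = reference agonist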
Target sequence (P35869 whole entry, looked up): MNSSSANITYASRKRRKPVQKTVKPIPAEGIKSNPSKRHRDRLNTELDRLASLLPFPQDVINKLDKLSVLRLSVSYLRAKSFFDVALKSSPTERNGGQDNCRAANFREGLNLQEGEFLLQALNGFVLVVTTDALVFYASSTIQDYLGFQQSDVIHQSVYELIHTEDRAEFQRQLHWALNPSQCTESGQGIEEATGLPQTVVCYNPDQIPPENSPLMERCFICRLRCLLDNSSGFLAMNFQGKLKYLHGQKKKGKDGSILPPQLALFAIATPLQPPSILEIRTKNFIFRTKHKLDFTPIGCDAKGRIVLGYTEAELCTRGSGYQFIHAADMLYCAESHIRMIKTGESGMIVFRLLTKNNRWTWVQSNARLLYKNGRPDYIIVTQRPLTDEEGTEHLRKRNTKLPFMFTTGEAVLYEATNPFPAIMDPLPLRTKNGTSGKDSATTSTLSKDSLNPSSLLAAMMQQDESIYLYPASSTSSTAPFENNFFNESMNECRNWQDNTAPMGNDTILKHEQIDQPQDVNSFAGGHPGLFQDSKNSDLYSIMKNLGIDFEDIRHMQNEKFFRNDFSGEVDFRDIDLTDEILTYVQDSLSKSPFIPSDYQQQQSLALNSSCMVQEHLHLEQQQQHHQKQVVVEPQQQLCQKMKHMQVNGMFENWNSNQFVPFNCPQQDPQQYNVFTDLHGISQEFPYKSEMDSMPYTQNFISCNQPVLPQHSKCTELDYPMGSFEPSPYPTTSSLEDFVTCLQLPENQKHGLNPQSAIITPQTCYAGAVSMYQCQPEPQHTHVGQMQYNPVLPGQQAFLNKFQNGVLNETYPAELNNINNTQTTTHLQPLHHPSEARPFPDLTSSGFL
The depositor's hits bear a star; u = inconclusive; x = no result shown. Sampled rows, rich in hits. Any-hit rate of the full collection: about 7.2%.

SMILES	Mot1-301 SUMO	ALR H2O2 inh	VLA-4 inh	Bfl-1 A1 inh	Efflux pump mplx	AHR activator
COc1ccccc1NC(=O)c1ccc(S(=O)(=O)N2CCCC(C)C2)cc1 (centres undefined)	7.2	0.0	8.6	-0.8	0.2	3.6
Cc1cc(C(=O)C(=O)NC(C)C)c(C)n1-c1ccc([N+](=O)[O-])cc1	-7.7	-12.6	3.2	0.0	-0.1	-3.7
CSc1ncc(C(=O)O)c(C)n1	-1.0	-1.5	2.2	1.7	-0.2	0.5
O=C(COC(=O)c1c(F)cccc1F)NCCNC(=O)COC(=O)c1c(F)cccc1F	-28.2	1.0	10.5	0.1	0.0	-1.2
CCn1nnc2cc(C(=O)N3CCC(C(=O)OC)CC3)ccc21	-6.3	-11.7	-8.5	0.5	0.1	0.8
S=C(Nc1ccc(N2CCOCC2)cc1)Nc1ccc2snnc2c1	-12.3	94.9*	11.3	0.0	0.1	54.7*
Cc1sc2ncnc(N3CCN(C(=O)c4ccco4)CC3)c2c1C	-15.6	-4.7	17.3	0.0	-0.2	54.8*
O=C(CSCC(=O)N1CCCCC1)Nc1nc(-c2ccc(Cl)s2)cs1	11.5	8.0	-7.1	u	-0.1	31.6
O=C(O)c1ccc(-c2noc(-c3ccccc3Cl)n2)cc1	-5.1	5.4	14.3	-10.6	-0.1	-3.1
CCC(C)/C(C)=N/NC(=O)c1ccccc1OCCOc1ccccc1 (centres undefined)	-5.1	4.5	-46.4	0.2	0.0	78.6*
CC1=NN(C(N)=S)C(=O)C1N=Nc1ccccc1C(=O)O (centres undefined)	-3.1	-0.5	5.9	0.3	-0.1	0.6
Cc1cc2occ(CC(=O)NCc3cccs3)c2cc1C(C)C	x	-7.5	28.4	0.3	0.0	-1.4
Cc1ccc(-c2cc(-c3ccc(F)cc3)n[nH]2)c(O)c1	137.2	-5.9	8.4	-1.2	0.1	x
CCCOc1c(Br)cc(C(=O)NCC)cc1OC	39.2	x	-0.1	-0.1	-0.1	79.0*
CCCCn1c(N)c(N(CC)C(=O)c2c(CC)noc2C)c(=O)[nH]c1=O	3.9	-2.0	-5.0	0.3	-0.2	6.8
CCCN(CCC)CC(O)COc1ccc2c(c1)OCO2 (centres undefined)	-10.2	9.7	10.3	1.0	-0.1	2.3
Oc1ccc(/C=N/NC(=S)Nc2cccnc2)cc1	-13.0	99.3*	7.0	-3.0	0.5	53.7*
CCc1cccc(NC(=O)CSC2=NS(=O)(=O)c3ccccc32)c1	-6.8	98.7*	13.2	0.4	0.0	-0.9
Nc1c(Cl)cc(C2=NCCn3nc4cc(C(F)(F)F)ccc4c32)cc1Cl	-28.8	1.7	18.0	-0.5	0.0	53.9*
Nc1cccc(-c2nc3ccccc3[nH]2)c1	-5.5	-113.2	5.8	-10.7	-0.1	22.1
O=C(Nc1ccc(Br)cc1)c1csc(-c2ccncc2)n1	-17.2	-4.8	-1.5	0.0	-0.1	52.7*
CN(C)c1cccc(Oc2nc3c(c(=O)n(C)c(=O)n3C)n2C)c1	1.1	71.4	-9.3	0.3	-0.2	15.1
Cc1c(C2(O)CCCCC2)[nH]c2cc(C(F)(F)F)ccc12	139.6	0.2	-8.9	-0.8	0.0	47.9*
O=C(CC1c2ccccc2Oc2ccccc21)N1CCN(c2ccccn2)CC1	-5.5	-0.2	-16.1	0.0	0.1	-1.3
O=C(NNc1ccccc1)C(=O)NNS(=O)(=O)c1ccc([N+](=O)[O-])cc1	368.5*	98.5*	11.0	1.3	-0.4	0.6
SMILES	Mot1-301 SUMO	ALR H2O2 inh	VLA-4 inh	Bfl-1 A1 inh	Efflux pump mplx	AHR activator
COc1ccccc1N1CCN(/N=C/c2cc(OC)c(OC(C)=O)c(OC)c2)CC1	4.9	1.2	11.3	-0.4	0.0	1.5
Cc1cc(C)c(NC(=O)CCn2nnc3ccccc32)c(C)c1	-7.1	-3.3	13.9	-1.1	-0.1	-0.2
S=c1[nH]c2ccc(Cl)cc2s1	42.5	98.5*	-1.0	-1.0	1.7	14.3
CN(C)c1ccc(C(=S)N2CCCCCC2)cc1	-2.8	98.3*	-15.8	-0.7	0.0	5.1
COc1ccc(C(C(=O)NC(C)(C)C)N(C(=O)Cn2nnc3ccccc32)c2cccc(C(C)=O)c2)cc1O (centres undefined)	39.5	x	-89.7	0.1	-0.1	1.7
Cc1ccc2occ(C3NC(C(=O)O)CS3)c(=O)c2c1 (centres undefined)	-14.1	98.3*	9.1	0.1	0.1	21.4
Cc1cc(C)n2nc(C(=O)NC3CCCc4ccccc43)nc2n1 (centres undefined)	x	-6.5	-0.1	0.8	0.1	0.3
CCOC(=O)C1(CCc2ccccc2)CCN(C(=O)Cc2nonc2C)CC1	7.5	100.2*	7.3	-0.8	0.0	2.3
C=CCn1c(N)c(C(=O)N2CCOCC2)sc1=S	1.3	98.6*	7.3	-0.1	-0.1	0.0
Cc1nc2ccc(S(=O)(=O)N3CCCCC3)cc2s1	-12.1	-11.7	1.2	-0.6	-0.2	0.1
Cc1cc(C(=O)C[N+]2(C)CCOCC2)c(C)n1-c1ccc(Br)cc1	17.2	-3.9	-2.4	0.3	0.0	0.9
CCOc1cc(NC(=O)c2cnccn2)c(OCC)cc1NC(=O)c1cccc(F)c1	218.1	-15.6	-0.8	-0.1	0.0	0.9
Cc1cc(C)nc(-n2nc(C)cc2Nc2ccccc2)n1	-2.1	98.3*	-8.4	0.8	-0.4	27.9
CC(NC(=O)COC(=O)c1c[nH]c2ccccc12)c1ccccc1 (centres undefined)	1.8	4.2	0.1	0.8	0.0	55.9*
O=C(O)c1cc2c(cc1NC(=O)C1CCCC1)OCCO2	x	x	1.8	x	-0.4	-0.1
Cc1[nH]c(=O)[nH]c(=O)c1/C=C/C(=O)O	853.2*	x	5.3	1.1	-0.1	-1.7
CCCCN(CCCNC(=O)C1CCN(S(=O)(=O)CC)CC1)c1ccccc1	19.1	98.7*	-39.0	0.1	0.0	-1.0
CN1N=C2c3ccccc3CCC2C1c1ccc(F)cc1 (centres undefined)	-9.1	-12.9	7.0	0.0	0.1	76.0*
CSc1ccc(/C=C(\C(=O)O)c2ccc(S(=O)(=O)N3CCCCC3)s2)cc1	-4.1	90.1*	5.7	0.9	-0.1	-2.5
Brc1csc(C=Nc2ccc3c(c2)OCCOCCOCCOCCO3)c1	105.6	99.6*	2.0	-0.7	1.1	-3.3
COc1ccc(NC(=O)CN2CCOCC2)cc1	-3.6	-4.9	23.2	-0.4	0.0	-0.8
COC(=O)c1ccc2c(c1)SC1=C(CCCC1=O)N2	-4.9	34.1	9.1	0.7	0.1	59.5*
CCCCS(=O)(=O)N1CCC(C(=O)Oc2ccc(Cl)cc2)CC1	-1.5	-0.2	13.9	0.1	0.3	0.2
